# Screens from PubChem.
# The sample as a whole holds a higher share of hits than the screen did.
# HIV RNase H inh-1 – HIV-1 RT RNase H inhibitors, primary screen, biochemical, fluorescence | RT-RNase H RNA/DNA duplex cleavage | inhibition, % at 10 µM | 1.9% of 65,000 active | AID 565, 2006; in the data active means inhibition above about 50%
# HIV RNase H inh-2 – HIV-1 RT RNase H inhibitors, retest, confirmation, biochemical; shares compounds with HIV RNase H inh-1; Recombinant RT RNase H, fluorescent RNA/DNA duplex cleavage; inhibition, % at 10 µM; 39% of 1,000 active; AID 651, 2007; in the data active means inhibition above about 48%; inconclusive means no clear call, values can overlap the other calls
# Starred values were filed as active, the others as inactive; ? = inconclusive.
SMILES,HIV RNase H inh-1,others
CCn1c(SCC(=O)Nc2ccc(OCc3ccccc3)cc2)nnc1-c1ccco1,7,
Cc1ccc(N2C(=O)C3ON(c4ccccc4)C(c4ccncc4)C3C2=O)c(C)c1 (stereo unspecified),4,
CN(C)c1cccc(C(=O)Nc2cccc(F)c2)c1,80*,HIV RNase H inh-2=85*
CCCC(=O)Nc1ccc(Cl)c(NC(=O)c2ccco2)c1,-3,
CCCN(CCC)S(=O)(=O)c1ccc(C(=O)Nc2nnc(-c3cccc(OC)c3)o2)cc1,68*,HIV RNase H inh-2=89*
COc1ccc(OC)c(S(=O)(=O)Nc2ccc(O)c3ccccc23)c1,83*,HIV RNase H inh-2=?
CC(C)CNC(=O)c1c(N)n(/N=C/c2ccccn2)c2nc3ccccc3nc12,61*,HIV RNase H inh-2=63*
CC(C)CN(CC(C)C)C(=O)C12CCC(C)(C(=O)C1)C2(C)C (stereo unspecified),3,
COc1ccc(-c2nnc3ccc(SCC(=O)N4CCN(c5ccccc5)CC4)nn23)cc1OC,-27,
O=C(O)c1cccc(C(=O)O)n1,17,
O=C(CCCn1c(SCC(=O)c2ccc(O)c(O)c2)nc2ccccc2c1=O)NCC1CCCO1 (stereo unspecified),95*,HIV RNase H inh-2=71*
Cc1ccccc1Cn1c(=O)n(Cc2ccco2)c(=O)c2ccccc21,10,
COc1ccccc1-c1nnc(SCC(=O)N2CCOCC2)o1,-4,
Oc1c(/C=N/c2ncn[nH]2)ccc2ccccc12,-4,
CCCCc1nc2sc3c(c2c(=O)[nH]1)CCC3,-9,
Cc1nn(-c2ccccc2)c(=S)n1-c1ccccc1,3,
Fc1ccc(-n2[nH]nnc2=S)cc1N1CCCC1,63*,HIV RNase H inh-2=-6
COc1ccc(-c2nc(CN3CCC(C(=O)N4CCc5ccccc54)CC3)c(C)o2)cc1OC,-16,
CCC(=O)c1ccc(OCC(=O)Nc2nn3cnnc3s2)cc1,-7,
Cn1c(SCC2CCCCC2)nnc1-c1ccncc1,-7,
O=C(c1ccco1)N1CCN(S(=O)(=O)c2ccc(F)cc2)CC1,-21,
C=CCSc1nc2c(cnn2-c2ccc(C)c(C)c2)c(=O)[nH]1,58*,HIV RNase H inh-2=59*
COc1cccc(N(C(=O)CNC(=O)c2ccco2)C(C(=O)NC2CCCCC2)c2ccncc2)c1 (stereo unspecified),-7,
c1ccc(-c2ccccn2)nc1,0,
COc1ccc(NC(=O)c2[nH]c(C)c(C(C)=O)c2C)cc1Cl,-2,
SMILES,HIV RNase H inh-1,others
COc1ccccc1N1CSC2=C(C#N)C(c3ccc(SC)cc3)CC(=O)N2C1 (stereo unspecified),81*,HIV RNase H inh-2=55*
CCCSC1=C(C#N)C(c2cc(OC)ccc2OC)CC(=O)N1 (stereo unspecified),-45,
COc1cccc(CNC(=O)C2CCCN(S(=O)(=O)c3c(C)n[nH]c3C)C2)c1 (stereo unspecified),-14,
Cc1ccccc1OCCNC(=O)CNC(=O)c1ccccc1O,10,
Cc1ccc(NS(=O)(=O)c2ccc(NC(=O)c3ccc(Br)o3)cc2)c(C)c1,-2,
Cc1noc(C)c1CSc1nnc2scc(-c3ccccc3)n12,63*,HIV RNase H inh-2=16
Cc1nc(CSc2nnc3scc(-c4ccc(Cl)cc4)n23)cs1,-81,
Cc1ccc(-n2c(SCC(=O)Nc3ccc4c(c3)OCCO4)nnc2-c2ccco2)cc1,-14,
Cc1cnc(C(=O)NCCc2ccc(S(=O)(=O)NC(=O)NC3CCCCC3)cc2)cn1,0,
COC(=O)c1nnn(CC(=O)Nc2cccc(OC)c2)c1C(=O)OC,0,
Cc1cc2c(c(=O)n1C)C(Cc1ccccc1)C(C#N)=C(N)O2 (stereo unspecified),-5,
CCOc1cc(/C=N/n2cnnc2)ccc1O,-4,
Cc1cc(NC(=O)c2cc(C3CC3)on2)no1,-2,
CC(=O)N=c1sc(C(C)(C)C)c(C)n1C,3,
Cc1nn(CCC#N)c2c1P(=S)(N1CCCC1)OC(c1ccc(F)cc1)=N2 (stereo unspecified),91*,HIV RNase H inh-2=72*
Cc1nn(Cc2ccccc2)c2sc(C(=O)N3CCN(Cc4ccc5c(c4)OCO5)CC3)cc12,-26,
Oc1ccc(-c2nc(-c3ccc(O)c(O)c3)cs2)cc1,100*,HIV RNase H inh-2=83*
Cc1c(NS(=O)(=O)c2ccccc2)cc(Cl)c(O)c1C,74*,HIV RNase H inh-2=33
Nc1nnc(-c2ccc(F)cc2)s1,17,
Cc1ccc(N2C(=O)c3ccc(C(=O)N4CCN(c5ccccc5F)CC4)cc3C2=O)cc1,1,
CNC(=O)C1CC(=O)N(c2ccc(C)cc2)C1 (stereo unspecified),3,
C=CCn1c(SCCN2CCOCC2)nc2c1c(=O)[nH]c(=O)n2C,-2,
N#Cc1c(N)nc(SCC(=O)NC2CCCCC2)c(C#N)c1-c1ccc(Cl)cc1,82*,HIV RNase H inh-2=59*
O=C1C2C3C=CC(CO)(O3)C2C(=O)N1c1ccccc1-c1ccccc1 (stereo unspecified),61*,HIV RNase H inh-2=-5
NC/C(=N\O)c1ccc(Cl)cc1Cl,5,
SMILES,HIV RNase H inh-1,others
Nc1ccc2nc(-c3ccc(Cl)cc3)[nH]c2c1,3,
O=C(CCn1nnc(-c2cccs2)n1)NC1CCCCC1,34,
CCCCC(=O)NC1(C(F)(F)F)C(=O)Nc2c1c(=O)n(C)c(=O)n2C (stereo unspecified),-5,
COC(=O)c1cc(CSc2nnc(NC3CCCCC3)s2)oc1C,-7,
COc1ccc2[nH]c(=O)c(CN(C3CCCCC3)C(c3nnnn3Cc3ccco3)C(C)C)cc2c1 (stereo unspecified),51*,HIV RNase H inh-2=55*
CCn1c(Cc2ccccc2)nnc1SCC(=O)Nc1ccc(S(N)(=O)=O)cc1,-43,
NC1CCCCC1N=Cc1c(O)n(Cc2ccc(F)cc2)c(=O)[nH]c1=O (stereo unspecified),-2,
Cc1cc2n(n1)C(c1ccsc1)Nc1ccccc1-2 (stereo unspecified),-8,
O=C(COc1ccc2ccc(=O)oc2c1)Nc1ccc2c(c1)OCCO2,2,
COc1ccc(S(=O)(=O)Nc2cc(C(=O)NCCC(C)C)ccc2N2CCOCC2)cc1,19,
CCN(CC)c1nc(C)c2c(c1C#N)CC(C)(C)OC2,-8,
COC(=O)CCC(=O)c1oc2ccccc2c1N,-4,
COc1ccc(C(c2nnnn2C2CCCC2)N2CCc3ccccc3C2)cc1OC (stereo unspecified),-4,
O=c1/c(=C/c2ccccn2)sc2nc3ccccc3n12,60*,HIV RNase H inh-2=79*
CCOc1ccc(C(C)(C)C)cc1S(=O)(=O)N1CC(C)OC(C)C1 (stereo unspecified),-5,
CCCCOc1ccc(/C=c2\sc3ncnn3c2=O)cc1,15,
CCSc1nc2sc3c(c2c2nnc(SCC(=O)NCc4ccco4)n12)CCCC3,-1,
COc1ccc(NC(=O)c2cnc3sccn3c2=O)cc1OC,-9,
COc1ccc2[nH]c(=O)c(CN(Cc3nnnn3Cc3ccco3)C3CCCCC3)cc2c1,33,
